Experiment [1] deals with Cytochrome P450 1A2 (Homo sapiens) (UniProt P05177). As to the kind of experiment: p450-cyp1a2 (AID 410; calls by dose curve; further: potency means the concentration at half of the fitted maximal effect;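 on activity change, negative = inhibition: -100% = full effect of reference inhibitor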). The method, boiled down: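 O-Demethylation of luciferin 6' methyl ether by human CYP1A2 is monitored as luciferase luminescence. Substrate sits at Km (100uM); enzyme is 20nM. Values are scaled to 57 uM furafylline as maximal inhibition.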
Experiment [2] is described as follows: Cell Viability - BJ (AID 421; calls by dose curve;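 further: potency means the concentration at half of the fitted maximal effect; cells exposed to compound for 40 hours at 37 °C before readout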). To be noted: BJ fibroblast viability, qHTS. The method, boiled down:
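Luminescent ATP signal (CellTiter-Glo, 20 min at room temperature) served as the read-out of viable BJ cells after 40 hours of compound treatment. Responses were scaled between DMSO and 100 uM tamoxifen, and AC50 values were obtained by Hill modeling.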

Experiment [3] is described as follows: Cell Viability - Jurkat (AID 426;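 active means dose-dependent loss of cell ATP signal giving a full or clear fitted curve, ranked by lower potency value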;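 further: potency means the concentration at half of the fitted maximal effect; cells exposed to compound for 40 hours at 37 °C before ATP read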). To be noted: qHTS. A digest of the protocol:
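Cells of the human T-cell leukemia line Jurkat (E6-1) are seeded at 5000 per well, treated with compound across a concentration range for 40 hours at 37 °C, then lysed with CellTiter-Glo; luminescence reports ATP.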

A short description of experiment [4]: Cell Viability - Hek293 (AID 427;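 active means compounds whose dose-response curve shows a full or clear partial loss of cell viability, called from curve shape rather than a numeric limit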;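 further: potency means the concentration at half of the fitted maximal effect; cells exposed to compound for 40 hours at 37 °C before reading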). To be noted: qHTS. The method, boiled down: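 Luminescent ATP read-out (CellTiter-Glo, 20 min RT) after 40 hr compound exposure at 37 °C in complete medium. Signal normalized to DMSO (basal) and 100 uM tamoxifen (100% inhibition); concentration-response fitted with the standard Hill equation to give AC50.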
Experiment [5] in a line: Cell Viability - HepG2 (AID 433; calls by dose curve;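 further: potency means the concentration at half of the fitted maximal effect; potency for ATP loss meaning cytotoxicity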). To be noted: qHTS. The method, boiled down: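 ATP luminescence (CellTiter-Glo) after 40 h compound exposure, 37 °C, HepG2, 1500 cells/well, complete medium. Normalized: DMSO = basal, 100 uM tamoxifen = 100% inhibition. AC50 via standard Hill equation.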
A short description of experiment [6]: Cell Viability - MRC5 (AID 434; calls by dose curve;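 further: potency means the concentration at half of the fitted maximal effect; potency reflects cytotoxicity seen as loss of intracellular ATP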). To be noted: MRC5 lung fibroblast viability, qHTS. A digest of the protocol:
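Decrease in intracellular ATP, quantified by luciferase light output, reflects compound toxicity toward MRC5 cells exposed for 40 hr in complete culture medium. Concentration-response curves, scaled between DMSO and 100 uM tamoxifen, gave AC50 values.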

Experiment [7] in a line: Cell Viability - SK-N-SH (AID 435; calls by dose curve; further: potency means the concentration at half of the fitted maximal effect). Conditions: SK-N-SH neuroblastoma cell viability qHTS. A digest of the protocol:
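CellTiter-Glo ATP luminescence, 20 min RT read; cells pre-plated 5 hr, compound 40 hr at 37 °C, 1500 cells/well, complete medium. Normalized DMSO = 0, 100 uM tamoxifen = 100% inhibition; Hill-fit AC50.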

The nature of experiment [8]: NFAT Signaling Pathway (AID 444).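 Further: carbachol stimulus at about its EC50 of 1 µM final; on the % scale 0 is the no-effect control and ±100 the full control effect.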 To be noted: Jurkat NFAT-bla M1, carbachol, beta-lactamase ratio, 5 h; at 17.2 µM (top of the series). A digest of the protocol: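 Jurkat cells carrying an NFAT-driven β-lactamase reporter and co-transfected muscarinic M1 receptor were treated with compound plus carbachol (1 uM final, an EC50 level) for 5 h at 37 °C. CCF4 loading followed for 1 h at RT; 460/530 nm ratio gave %activity.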

Experiment [9] addresses Mitogen-activated protein kinase 10 (Mus musculus) (UniProt Q61831). As to the kind of experiment: JNK3 AlphaScreen Assay (AID 530).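 Further: kinase came from lysate of stimulated human HepG2 cells; signal reports phosphorylation of biotinylated GST-cJun 1-79 at Ser73 with 10 µM ATP; on the % scale 0 is the no-effect control and ±100 the full control effect.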 The method, boiled down: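 Phosphorylation of biotinylated GST-cJun(1-79) at Ser73 is measured by AlphaScreen proximity luminescence. Enzyme is JNK3 in HepG2 lysates activated with interleukin-1beta and tumor necrosis factor alpha; ATP is 10 uM final.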

Experiment [10] in a line: Cell Viability - N2a (AID 540; active means well fitted curve in the direction sought with a large enough effect; an effect the other way counts as inactive or inconclusive; further: nearly all actives have a fitted effect of over 45% in size; further: potency means the concentration at half of the fitted maximal effect;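 on activity change, negative = cytotoxicity: plate controls were DMSO alone for no effect and tamoxifen control for full effect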). Conditions: N2a mouse neuroblastoma cell viability; activity change, negative = cytotoxicity: at 92.2 µM (top of the series). A digest of the protocol:
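Cytotoxicity was scored as loss of cellular ATP in N2a cells, a mouse neuroblastoma line. Compounds are applied in a qHTS concentration series for 40 hr at 37 °C.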

Experiment [11] in a line: Cell Viability - NIH 3T3 (AID 541; active means well fitted curve in the direction sought with a large enough effect; an effect the other way counts as inactive or inconclusive; further: nearly all actives have a fitted effect of over 25% in size; further: potency means the concentration at half of the fitted maximal effect;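 on activity change, negative = cytotoxicity: plate controls were DMSO alone for no effect and tamoxifen positive control for full effect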). Conditions: NIH 3T3 cell viability, qHTS; activity change, negative = cytotoxicity: at 92.2 µM (top of the series). A digest of the protocol: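 Cells seeded at 1000/well, rested 5 hr at 37 °C, then dosed and incubated 40 hr at 37 °C. CellTiter-Glo added, 20 min room temperature, luminescence read. AC50 by Hill fit.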
The nature of experiment [12]: Cell Viability - HUV-EC-C (AID 542; active means well fitted curve in the direction sought with a large enough effect; an effect the other way counts as inactive or inconclusive; further: nearly all actives have a fitted effect of over 35% in size; further: potency means the concentration at half of the fitted maximal effect). The method, boiled down: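 Cells were seeded at 1000 per well and incubated 5 hr at 37 °C before compound addition. After 40 hr at 37 °C, CellTiter-Glo reagent was added for 20 min and luminescence read. AC50 values came from Hill-equation modelling.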
Experiment [13] is described as follows: Cell Viability - H-4-II-E (AID 543; active means well fitted curve in the direction sought with a large enough effect; an effect the other way counts as inactive or inconclusive; further: nearly all actives have a fitted effect of over 35% in size; further: potency means the concentration at half of the fitted maximal effect). The method, boiled down: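 Cells seeded at 1500 per well and rested 5 hr; compounds added; 40 hr incubation at 37 °C; CellTiter-Glo added, 20 min at room temperature; luminescence read. Hill-equation fits gave AC50.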
Experiment [14] can be described thus: Cell Viability - SH-SY5Y (AID 544; active means well fitted curve in the direction sought with a large enough effect; an effect the other way counts as inactive or inconclusive;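 further: 0% = DMSO alone and -100% = 100 µM tamoxifen; nearly all actives have a fitted effect of over 55% in size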). Conditions: SH-SY5Y neuroblastoma cell viability; viability change, negative = cytotoxic: at 92.2 µM (top of the series). A digest of the protocol: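 Cells were plated at 1500 per well and allowed 5 hr at 37 °C. Compounds were added across a concentration range and incubated 40 hr at 37 °C. CellTiter-Glo was added for 20 min at room temperature before luminescence reading.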

Experiment [15] in a line: Cell Viability - Renal Proximal Tubule (AID 545; active means well fitted curve in the direction sought with a large enough effect; an effect the other way counts as inactive or inconclusive;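 further: 0% = DMSO only and -100% = 100 µM tamoxifen; nearly all actives have a fitted effect of over 40% in size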). Conditions: renal proximal tubule cells viability, primary cells of rat origin; activity change, negative = cytotoxicity: at 91.7 µM (top of the series). The method, boiled down: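 Rat kidney proximal tubule cells, freshly isolated; 1000 cells/well, 5 hr settle, compound 40 hr 37 °C. CellTiter-Glo 20 min RT, luminescence read. AC50 by standard Hill fit.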

Experiment [16] is described as follows: AP1 Signaling Pathway (AID 357).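 Further: ME-180 reporter cells stimulated with EGF at its EC50 level; on the % scale 0 is the no-effect control and ±100 the full control effect.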 To be noted: ME-180 AP-1-bla reporter, EGF-induced, beta-lactamase ratio, 5 h; at 17.2 µM (top of the series). The method, boiled down: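 Titration-series screen for positive or negative modulators of EC50 EGF-induced signaling in ME-180 cells carrying an AP-1-driven beta-lactamase reporter. After 5 hours at 37 degrees Celsius, CCF4 460nm/530nm emission ratio gave %Activity; AC50 values derived.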

A short description of experiment [17]: Stat Signaling Pathway (AID 446).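 Further: ME-180 cervical cancer cells given 40 pM IL-6 alongside compound; SIE-controlled beta-lactamase reporter measured as 460/530 nm FRET emission ratio; on the % scale 0 is the no-effect control and ±100 the full control effect.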 Conditions: ME-180 (cervical carcinoma) SIE beta-lactamase reporter, IL-6 stimulated, 5 h; at 17.2 µM (top of the series). A digest of the protocol:
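Compound effects on IL-6-induced STAT reporter activity were measured in ME-180 cells. After overnight culture, cells were co-treated with 40 pM IL-6 for 5 hrs before beta-lactamase substrate loading at room temperature.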

Experiment [18] addresses Glucocorticoid receptor (Homo sapiens) (UniProt P04150). As to the kind of experiment: GR-EFC Redistribution (AID 451; calls by dose curve; further: potency means the concentration at half of the fitted maximal effect). Conditions: CHO-K1 GR-EFC translocation, beta-gal luminescence, 2 h. A digest of the protocol:
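CHO-K1 cells stably expressing nuclear-localized β-gal enzyme acceptor and GR fused C-terminally to the enzyme donor fragment; ligand-driven nuclear translocation restores β-gal by complementation. Compounds titrated up to 46 uM final, 2 h at 37 °C; luminescence read.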

Experiment [19] shares this target. Description: GR-GFP Redistribution (AID 450;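 active means compounds whose dose series gives a full or clear partial fitted curve of increased nuclear translocation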; further: potency means the concentration at half of the fitted maximal effect). Conditions: U2OS GR-GFP nuclear translocation, laser cytometry, 2 h.

“And” between values parts separate entries of the source, which are not always exact repeats. Identical values can stand only once. Values without a mark were called inactive. Inconclusive results are not listed. The source made the active and inactive calls. Unless noted, the call rests on the fitted dose curve; in most records, active means well fitted curve in either direction with a large enough effect (not every such curve was filed as active); inconclusive means small, poorly fitted or top-dose-only effect, or another doubt; inactive means flat fitted curve, though single readings scatter.

Chain of Glucocorticoid receptor (Homo sapiens) (P04150 whole entry, looked up, the tested form may be a part): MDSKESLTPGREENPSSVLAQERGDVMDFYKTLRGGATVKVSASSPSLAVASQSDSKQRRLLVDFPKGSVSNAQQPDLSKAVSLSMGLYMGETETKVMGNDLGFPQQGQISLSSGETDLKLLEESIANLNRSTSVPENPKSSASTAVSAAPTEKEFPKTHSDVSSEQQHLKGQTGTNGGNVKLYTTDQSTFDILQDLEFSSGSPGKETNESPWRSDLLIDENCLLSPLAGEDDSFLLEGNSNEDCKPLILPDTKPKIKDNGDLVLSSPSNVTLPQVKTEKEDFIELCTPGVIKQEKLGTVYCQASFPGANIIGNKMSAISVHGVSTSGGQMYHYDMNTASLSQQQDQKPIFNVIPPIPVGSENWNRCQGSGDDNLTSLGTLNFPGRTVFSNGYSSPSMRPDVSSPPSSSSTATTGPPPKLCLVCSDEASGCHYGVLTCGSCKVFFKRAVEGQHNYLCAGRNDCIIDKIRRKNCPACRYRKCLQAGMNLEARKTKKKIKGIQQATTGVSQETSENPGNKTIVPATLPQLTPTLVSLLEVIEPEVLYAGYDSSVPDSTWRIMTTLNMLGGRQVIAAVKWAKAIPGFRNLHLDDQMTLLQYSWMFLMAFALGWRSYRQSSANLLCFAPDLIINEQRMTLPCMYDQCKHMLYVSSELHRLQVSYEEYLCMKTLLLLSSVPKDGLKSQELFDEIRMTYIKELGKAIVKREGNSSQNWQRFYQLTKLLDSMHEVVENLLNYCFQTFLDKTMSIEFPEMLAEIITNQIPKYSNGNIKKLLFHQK
Chain of Cytochrome P450 1A2 (Homo sapiens) (P05177 whole entry, looked up): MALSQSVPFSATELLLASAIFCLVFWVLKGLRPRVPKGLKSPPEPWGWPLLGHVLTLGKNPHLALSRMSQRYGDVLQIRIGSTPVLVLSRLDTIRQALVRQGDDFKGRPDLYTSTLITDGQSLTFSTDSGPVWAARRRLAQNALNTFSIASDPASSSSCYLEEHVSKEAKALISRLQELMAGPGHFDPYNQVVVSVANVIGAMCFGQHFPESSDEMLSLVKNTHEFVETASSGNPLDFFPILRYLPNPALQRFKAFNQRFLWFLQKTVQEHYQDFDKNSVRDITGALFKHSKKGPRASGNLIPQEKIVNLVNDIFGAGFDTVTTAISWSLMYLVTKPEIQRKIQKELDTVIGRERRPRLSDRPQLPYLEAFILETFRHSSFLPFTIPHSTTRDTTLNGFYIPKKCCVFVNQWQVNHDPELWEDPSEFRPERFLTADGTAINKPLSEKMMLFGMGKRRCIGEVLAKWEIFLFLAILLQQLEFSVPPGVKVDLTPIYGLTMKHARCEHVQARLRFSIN

As to `CC(=O)Oc1ccc(C(c2ccc(OC(C)=O)cc2)c2ccccn2)cc1`, the Potency result in [1], in [10], in experiment [11], in experiment [12], in [13] and in experiment [14] was “inactive” in each case. For the same compound, the Potency in experiment [2], in experiment [3], in [4], in [5], in [6] and in experiment [7] was above 92 µM throughout. Moreover, the activity change, negative = inhibition in [8] is 7.84% and -13.9%. In [9], the compound was classed as inactive. For the same compound, the activity change, negative = cytotoxicity in [15] was -2.53%.

For `NCCc1ccn[nH]1`, in experiment [1], the Potency result is “inactive”. The activity change, negative = inhibition in [8] was -6.22%. In addition, the outcome in experiment [9] was inactive.

For the compound `CC(C)(Oc1ccc(Cl)cc1)C(=O)O`, the figures for the activity change, negative = inhibition in [16] and in experiment [8] were -0.859% and 15.7%, respectively. The activity, negative = inhibition in [17] was -4.02%. Besides, in experiment [18], the Potency is > 20.6 µM and > 46 µM. Besides, the result in experiment [9] was inactive.

Regarding `CN(C)CCCOc1nn(Cc2ccccc2)c2ccccc12`, in experiment [16], the activity change, negative = inhibition is 10.8%. Moreover, the activity, negative = inhibition in experiment [17] is -8.78%. Further, the Potency in [19] is above 20.6 µM. Further, the result in experiment [9] was inactive.

In the case of `O=C(CCCN1CCC(O)(c2ccc(Br)cc2)CC1)c1ccc(F)cc1`, the Potency was 5.01 µM (active) in [1], above 20.6 µM in experiment [19] and above 20.6 µM in experiment [18]. In addition, in [8], the activity change, negative = inhibition is -24.7%. Moreover, the activity, negative = inhibition in [17] is 1.5%. The outcome in [9] was inactive.

For `NC(=NCCCCCCN=C(N)/N=C(\N)Nc1ccc(Cl)cc1)/N=C(\N)Nc1ccc(Cl)cc1`, the Potency is 15.8 µM (active) in experiment [1]; 42.1 µM (active) in experiment [3]; 45.6 µM (active) in experiment [4]; 39.6 µM (active) in experiment [5]; 50 µM (active) in experiment [6]; 46.5 µM (active) in experiment [7]. Besides, the Potency is 31.6 µM (active) in experiment [10], 31.6 µM (active) in experiment [11], 39.8 µM (active) in experiment [12] and 31.6 µM (active) in experiment [13]. Also, the activity, negative = inhibition in experiment [17] is -5.46%. Besides, the compound was called inactive in experiment [9]. Also, the activity change, negative = cytotoxicity in experiment [15] is -102% (active).

As for `CNCC[C@@H](Oc1ccccc1C)c1ccccc1`, the Potency in experiment [1] is 15.8 µM (active); in experiment [18] it was above 46 µM. Further, the compound was classed as inactive in [9].

Consider `CN(C)CCOc1ccccc1Cc1ccccc1`, for which the activity change, negative = inhibition in experiment [16] is 16.9%. Also, the activity, negative = inhibition in experiment [17] is -3.49%.

Regarding `C=C(CC)C(=O)c1ccc(OCC(=O)O)c(Cl)c1Cl`, the Potency result in experiment [1] and in experiment [12] was “inactive” in each case. The Potency was 9.25 µM (active) in experiment [3], above 92 µM in experiment [6] and 45.3 µM (active) in experiment [7]. Further, the activity change, negative = inhibition in experiment [8] was -133% (active). In addition, the activity, negative = inhibition in [17] was -17.9%. Further, the compound was classed as inactive in experiment [9]. For the same compound, the activity change, negative = cytotoxicity was -112% (active) in [10], -86.1% (active) in experiment [11] and -86.3% (active) in experiment [15]. Besides, in [14], the viability change, negative = cytotoxic was -99.4% (active).

The values are drawn from PubChem BioAssay (NCATS).
